High-throughput results: PubChem BioAssay, The Scripps Research Institute Molecular Screening Center
GBA enhancer = increases beta-glucosidase activity in Gaucher fibroblasts; L444P Gaucher fibroblasts, 4-MU-glucoside fluorescence, 3 days; activation, % at 10 µM; hit rate 0.44% among 30,000; AID 784; in the data active means activation above about 65%;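 further: 0% = vehicle wells and 100% = positive control wells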
Target sequence (P04062 whole entry L483P): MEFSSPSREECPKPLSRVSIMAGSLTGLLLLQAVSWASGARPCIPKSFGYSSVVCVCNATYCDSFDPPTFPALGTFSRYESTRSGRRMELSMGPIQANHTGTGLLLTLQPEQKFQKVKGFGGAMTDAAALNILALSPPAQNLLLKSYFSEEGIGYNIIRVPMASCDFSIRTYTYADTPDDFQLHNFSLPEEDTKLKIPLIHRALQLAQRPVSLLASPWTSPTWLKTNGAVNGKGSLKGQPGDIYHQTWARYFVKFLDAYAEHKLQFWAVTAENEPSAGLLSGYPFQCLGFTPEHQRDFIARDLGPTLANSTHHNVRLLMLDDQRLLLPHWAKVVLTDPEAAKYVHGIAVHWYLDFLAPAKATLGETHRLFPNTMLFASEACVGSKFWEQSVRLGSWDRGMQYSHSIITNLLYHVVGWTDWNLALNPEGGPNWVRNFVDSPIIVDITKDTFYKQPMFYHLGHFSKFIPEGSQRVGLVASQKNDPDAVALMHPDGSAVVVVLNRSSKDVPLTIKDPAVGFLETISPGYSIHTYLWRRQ
* marks the source's active call; other numbers are inactive results. The full list was thinned out, with hits kept by preference.

SMILES	GBA enhancer
Cc1ccc(/C=C/C2=Cc3c(sc(NC(=O)CSc4n[nH]c(N)n4)c3C#N)C(C)(C)C2)o1	-16
CCS(=O)(=O)NCC(c1cccnc1)N1CCN(c2ccccc2F)CC1 (stereo not drawn)	-15
CCCCn1c2nc3ccccc3nc2c2c(=O)n(C(C)CC)cnc21 (stereo not drawn)	34
CCCn1c(C)cc(=O)c2cc(NC(=O)c3cnccn3)ccc21	-41
C=C(C)c1cccc(C(C)(C)NC(=O)NCCCn2ccnc2)c1	-16
COc1ccccc1S(=O)(=O)Cc1ccc(C(=O)NC(C)c2ccc3c(c2)OCCO3)o1 (stereo not drawn)	-22
Cc1nc2c3c(-c4ccccc4)nc(N4CCOCC4)nc3nn2c(C)c1CCC(=O)O	-31
COc1ccc(C(C)(C)C)cc1NC(=O)Nc1ccc2c(c1)OCO2	-5
COCc1cc(C)nc(NC2CCCCC2)c1C#N	101*
CN(CC(=O)NCCN1CCN(Cc2ccccc2)CC1)S(=O)(=O)c1cccc2nsnc12	17
Cc1ccc(C(=O)CSc2nnc(-c3cccnc3)n2N)cc1	-20
COc1ccc(N2CCN(CCNC(=O)c3cccn4c(=O)c5ccc(Cl)cc5nc34)CC2)cc1	-68
O=C(NCCCN1CCCC1=O)c1cccc(C(F)(F)F)c1	-80
O=C(Nc1ccc(Cc2ccc(NC(=O)C3CC3)c(O)c2)cc1O)C1CC1	42
CC(=O)Nc1ccc(S(=O)(=O)/N=C2\SCCN2S(=O)(=O)c2ccc(NC(C)=O)cc2)cc1	-1
CCOc1cc2[nH]c(=O)n(CC3CCC(C(=O)NC4CCCCC4)CC3)c(=O)c2cc1OCC (stereo not drawn)	5
Cc1ccccc1CS(=O)(=O)Cc1ccc(C(=O)NCCCN2CCCC2=O)o1	13
Cc1ccc(S(=O)(=O)NCC(=O)N(CC(=O)NCc2ccccc2)CC2CCCO2)cc1 (stereo not drawn)	5
NC1C2CN(c3nc4c(cc3F)c(=O)c(C(=O)O)cn4-c3ccc(F)cc3F)CC12 (stereo not drawn)	-52
COc1cc(C)c(S(=O)(=O)n2ccc(C)n2)cc1C	-60
Cc1cc(=O)oc2cc3c(cc12)OCCO3	-1
CCOC(=O)c1c(C)n(C)c2ccc(OCC(O)Cn3nc(C)c(Br)c3C)cc12 (stereo not drawn)	-18
CCOC(=O)c1oc2c(C)c(O)ccc2c(=O)c1-c1nncn1-c1ccccc1	84*
CCOC(=O)c1cnn(CC2CCCCC2)c1N	39
O=C(OCC1COc2ccccc2O1)c1c(F)cccc1F (stereo not drawn)	-19
SMILES	GBA enhancer
O=C(Nc1ccc(S(=O)(=O)NC2CCCC2)cc1)c1cnccn1	-16
COCCN1Cc2cccc(C(=O)NCc3ccc4c(c3)OCO4)c2C1=O	-10
CC1=C(C(=O)NCCN2CCN(C)CC2)C2(CCC(C)CC2)OC1=O (stereo not drawn)	-10
Cc1cc(Cl)ccc1OC(C)C(=O)Nc1ccccc1N1CCOCC1 (stereo not drawn)	-28
CN(C)CCNC(=O)c1cc2cc(Br)ccc2oc1=O	-4
Cc1ccc2[nH]c(=O)c(CN(Cc3cccnc3)Cc3nnnn3CCN3CCOCC3)cc2c1	-5
CC(C)(C)NC(=O)CSc1nncn1NCc1ccccc1	68*
COCCNC(=O)c1cn(C)c(=O)c2cc(OC)c(OC)cc12	-37
Cc1ccc(C(C(=O)NC2CCCCC2)N2CCCC2)cc1 (stereo not drawn)	127*
O=C(CCCNS(=O)(=O)c1cccc2nsnc12)NCc1ccc(Cl)cc1	-36
COc1cccc(NC(=O)C2CCCN2C(=O)Nc2cccc(F)c2)c1 (stereo not drawn)	-38
Cc1c(C(=O)N2CCCc3ccccc32)oc2ccc(S(=O)(=O)N3CCOCC3)cc12	-35
O=C(Cc1ccc(F)cc1)Nc1c2c(nn1-c1cccc(Cl)c1)CS(=O)C2 (stereo not drawn)	-28
O=S(=O)(NC1c2cccc3cccc(c23)C1N1CCNCC1)c1ccccc1 (stereo not drawn)	74*
CCc1nc(N)c(C#N)c(-c2ccccc2OC)c1C	-28
COCc1nnc(NC(=O)c2ccc(S(=O)(=O)N3CCCCCC3)cc2)o1	2
COc1ccc(/C(O)=C(\C#N)c2nc3ccccc3n2C)cc1OC	2
Cc1nc(SCC(=O)Nc2ccccc2)c2oc3ccccc3c2n1	-60
CCOc1ccccc1COC(=O)c1cccc(-n2cnnn2)c1	-2
O=C(NCc1n[nH]c(=S)n1-c1ccccc1)c1ccco1	32
CCOc1ccccc1CN1C(=O)NC(C)(c2ccccc2)C1=O (stereo not drawn)	-51
O=C(NCC1COc2ccccc2O1)Nc1ccccc1F (stereo not drawn)	-6
Cc1nc(SCC(C)C)[nH]c(=O)c1Cc1ccccc1	0
Cn1c(Cc2ccccc2)nnc1SCC(=O)NC1CCCCC1	-2
COc1ccc(S(=O)(=O)N(CC(=O)NCC2CCCO2)c2ccccc2)cc1OC (stereo not drawn)	75*
SMILES	GBA enhancer
Cc1cc(NC(=O)Cn2cc(C(F)(F)F)cc(Cl)c2=O)no1	-22
CC1=C(C(=O)Nc2cccnc2)C(c2ccncc2)n2nnnc2N1 (stereo not drawn)	70*
CN(CCNC(=O)c1ccc(N2CCCC2=O)cc1)CCc1ccccc1	-3
CCOC(=O)CN1C(=O)C2(OCCCO2)c2ccccc21	0
CCOc1ccccc1C1C(C(N)=O)=C(C)Nc2nc(-c3cccc(C)c3)nn21 (stereo not drawn)	-37
CC(C)(C)NC(=O)CSc1nnc(-c2ccco2)n1Cc1ccco1	78*
COc1cccc(-n2c(SCC(=O)OC(C)C)nnc2-c2cccnc2)c1	-41
C=CCSc1nnc(NC(=O)CSc2nc3ccccc3o2)s1	4
COc1ccc(CCNC(=O)CN2C(=O)c3ccccc3S2(=O)=O)cc1	6
CCC(NS(=O)(=O)c1ccc(C)cc1)C(=O)Nc1ccc(NC(C)=O)cc1 (stereo not drawn)	-11
CN(C)C(C(=O)NC1CCCCC1)c1ccc(Cl)cc1 (stereo not drawn)	-23
COc1ccc(CCNCc2csc3nc4ccccc4n23)cc1OC	11
O=C(OCCN1CCCCC1)c1cc2ccccc2o1	71*
COc1ccc(CNC(=O)C(C#N)c2nc3ccccc3nc2N2CCCC2)cc1 (stereo not drawn)	-20
COC(=O)CN1C(=O)C2(OCCCO2)c2cc(Br)ccc21	139*
CC(C)OC(=O)CSc1nnc(-c2cccnc2)n1N	67*
O=C(CC1SC(N2CCCCC2)=NC1=O)Nc1cccc(C(=O)O)c1 (stereo not drawn)	-4
CC(=O)N1CCc2cc(Br)cc(S(=O)(=O)NCCN3CCCCC3C)c21 (stereo not drawn)	78*
O=C(Oc1ccccc1)c1cc2ccccc2o1	-3
Cc1cc2ccccc2c(=O)n1CC(=O)NCC(=O)N1CCN(c2ccccc2)CC1	75*
CCC(C)n1cnc2c(c1=O)c1nc3ccccc3nc1n2Cc1ccc2c(c1)OCO2 (stereo not drawn)	83*
COc1ccc(C2(O)CCN(CCCCOc3ccccc3)CC2)cc1	-23
COc1cccc(S(=O)(=O)NCc2ccc(C(=O)NCC3CCCO3)cc2)c1 (stereo not drawn)	2
Cc1nnc(SCC(=O)NC(C)(C)C)n1CCc1ccccc1	-7
O=C(c1ccc(CS(=O)(=O)c2cccc(C(F)(F)F)c2)o1)N1CCN(c2ccccn2)CC1	3
SMILES	GBA enhancer
Cc1ccn2cc(C(=O)Nc3ccccc3N3CCOCC3)nc2c1	92*
CCCn1c(SCC(=O)N2CCCc3ccccc32)nnc1-c1ccccn1	12
COCCNC(=O)C(c1ccccc1)N(CCOC)C(=O)Cn1nnc2ccccc21 (stereo not drawn)	-7
Cn1c2ccccc2c2cnn(CC(=O)N3CCN(c4ncccn4)CC3)c(=O)c21	-11
Cc1cc(C)nc(Sc2nc(C)nc3c2oc2ccccc23)n1	136*
COc1ccc(C2C3=C(CCCC3=O)Nc3nc(C(F)(F)F)nn32)c(OC)c1OC (stereo not drawn)	-12
